gsp antagonist – antagonists of gsp mutant (McCune-Albright syndrome); gsp-mutant cells, cAMP HTRF, 30 min; Potency, µM (highest dose often 76.9 µM), inactives show top-dose activity change, negative = inhibition, actives largely listed as inhibitors; 0.4% of 340,000 active; calls by dose curve; cell line not stated here;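 note: intracellular cAMP measured with PDE inhibitor Ro 20-1724 present during compound exposure; potency is the fitted concentration of half-maximal effect; % is set by controls: 0 for no effect and ±100 for the full control effect; nearly all actives have a fitted effect of over 65% in size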
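Cells, 2000/well, grown 16–24 h in DMEM 10% FBS with 0.5 mg/ml G418, then compounds plus […] (300 uM addition stock), 30 min at 37C. cAMP read by HTRF (cAMP-d2 and anti-cAMP antibody-K in lysis buffer) after 30 min RT.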
IL2 activator – activators of IL-2. activation, % (series mostly up to about 46 µM). AID 652025. IL-2 activation reporter assay, cell-based qHTS; stimulated with anti-CD3/CD4/CD28 beads; in transgenic mouse T cells. 0.065% of 360,000 active; in the data active = activation above about 50%; inconclusive = mostly about 30% to 49%; note: 0% is about no effect
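First, unstimulated transgenic mouse T cells were exposed to compound for 60 min. Next, anti-CD3/anti-CD4-coated beads with anti-CD28 were added. Finally, after 18 h at 37 degrees C, EGFP and DsRed were imaged.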
gsp ag – activates gsp, the McCune-Albright syndrome mutation. Potency, µM (titrated, usually from 76.9 µM), without a hit: top-dose activation (cAMP increase), hits mostly activators. gsp mutant cells, cAMP HTRF, 30 min. 0.13% of 340,000 active; active = well fitted activation curve with a large enough effect; inconclusive = small, poorly fitted or top-dose-only effect, or another doubt; inactive = no such curve, though single readings can be large or run the other way; cell line not stated here;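 note: phosphodiesterase inhibitor Ro 20-1724 added with compounds to block cAMP breakdown; potency is the fitted concentration of half-maximal effect; nearly all actives have a fitted effect of over 60% in size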
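Cells in DMEM/10% FBS with G418 were pretreated with compounds in DMSO plus […] (300 uM stock) for 30 min at 37C. cAMP was measured by HTRF (cAMP-d2 plus anti-cAMP antibody-K) after 30 min at room temperature.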
BRCA1 expr up – BRCA1 expression activation; MCF7-BRCA1-FFLuc reporter, luminescence, 48 h; response scale: scaled: vehicle 0%, 10 µM genistein 100%; Potency, µM (series often up to 46.1 µM), for the others: at the highest dose activation, most hits filed as activators; 1.1% of 380,000 active; AID 624202; note: potency is the fitted concentration of half-maximal effect; nearly all actives have a fitted effect of over 80% in size
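Activators of BRCA1 expression were detected as increased firefly luciferase luminescence in engineered MCF7 cells after 48 h compound incubation. Signals were scaled to genistein 10 microM as full activation.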
IDH1 R132H inh – inhibitors of human mutant IDH1 R132H; O75874; IDH1-R132H enzyme, NADPH consumption, diaphorase/resazurin fluorescence; Potency, µM (top dose mostly 76.6 µM), for the others: at the top dose activity change, negative = inhibition, actives largely listed as inhibitors; 0.093% of 390,000 active; AID 602179; note: potency is the fitted concentration of half-maximal effect; % is set by controls: 0 for no effect and ±100 for the full control effect; nearly all actives have a fitted effect of over 65% in size
Target sequence (O75874 whole entry R132H, stated change not applied): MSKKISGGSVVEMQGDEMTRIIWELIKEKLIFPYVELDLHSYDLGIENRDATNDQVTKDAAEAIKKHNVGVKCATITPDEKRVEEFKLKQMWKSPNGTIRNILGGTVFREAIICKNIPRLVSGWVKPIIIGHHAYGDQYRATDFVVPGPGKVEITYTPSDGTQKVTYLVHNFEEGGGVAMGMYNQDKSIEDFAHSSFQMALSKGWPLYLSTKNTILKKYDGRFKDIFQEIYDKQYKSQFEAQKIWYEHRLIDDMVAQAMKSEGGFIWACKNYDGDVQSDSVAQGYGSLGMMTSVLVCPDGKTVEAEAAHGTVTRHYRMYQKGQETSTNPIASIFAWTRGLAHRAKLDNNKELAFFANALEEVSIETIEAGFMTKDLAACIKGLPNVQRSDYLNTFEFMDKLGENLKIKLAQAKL
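IDH1-R132H (0.5 ug/mL) preincubated 30 min with compound, then NADPH (0.016 mM) and alpha-KG (2 mM) added; 80 min at RT, pH 7.5. Remaining NADPH coupled via diaphorase/resazurin to fluorescence (540/590 nm); concentration-response curves normalized to no-enzyme control.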
Resorufin autofl – interferes with resorufin fluorescence in IDH1 counter-screen; Resorufin detection reagent fluorescence interference, cell-free; shares compounds with IDH1 R132H inh; 750 tested, under 10 active; inhibition of signal, % at 51.2 µM; AID 623980;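 note: 0% = wells with normal resorufin and full inhibition = wells lacking resorufin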
IDH1 WT – inhibits human wild-type IDH1, mutant selectivity check; shares compounds with IDH1 R132H inh; WT IDH1 enzyme, NADPH diaphorase/resazurin fluorescence; Potency, µM (top dose mostly 115 µM), without a hit: top-dose activity change, negative = inhibition, hits mostly inhibitors; 9% of 750 active;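 note: potency is the fitted concentration of half-maximal effect; 0% = full WT IDH1 enzyme control and full inhibition = no enzyme wells; nearly all actives have a fitted effect of over 55% in size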
Target sequence (O75874 whole entry, looked up): as the sequence (O75874 whole entry R132H, stated change not applied) above, with H132R counted along it
mIDH1 confirm – confirmation of human mutant IDH1 inhibitors | shares compounds with IDH1 R132H inh | IDH1 R132H enzyme, NADPH diaphorase/resazurin fluorescence | Potency, µM (doses to about 76.6 µM), without a hit: at the highest dose activity change, negative = inhibition, actives largely listed as inhibitors | 83% of 750 active; note: potency is the fitted concentration of half-maximal effect; nearly all actives have a fitted effect of over 50% in size
* hit, by the source's call; [ ] = remark or other dose. Shown are actives, neighbours in structure and some others; about 1.5% of the full set was active somewhere. Unless noted, calls come from the whole dose curve; as a rule, active = well fitted curve in the direction sought with a large enough effect; inconclusive = small, poorly fitted or top-dose-only effect, or another doubt; inactive = no such curve, though single readings can be large; an effect the other way counts as inactive or inconclusive.

O=C1NC[C@@H](Cc2cccc3ccccc23)N(CCCCC2CCCCC2)C1=O was read as gsp antagonist -3.1%, IL2 activator 0.0, BRCA1 expr up 5.5%, IDH1 R132H inh inconclusive, Resorufin autofl 1.5, IDH1 WT -19.3% and mIDH1 confirm 39.8µM*.
CSC1=C(C#N)C(c2ccccc2C)C(C#N)=C(N)N1 (configuration not stated) was read as gsp antagonist -1.1%, IL2 activator -3.0, gsp ag -0.7%, BRCA1 expr up -17.0%, IDH1 R132H inh inconclusive, Resorufin autofl 5.8, IDH1 WT 116.0% and mIDH1 confirm 44.7µM*.
Screening Cc1ccc(-n2c(=O)c3c(C)c(C(=O)N(C)C)sc3n(Cc3ccccc3C)c2=O)cc1C returned IDH1 R132H inh inconclusive, Resorufin autofl -4.7, IDH1 WT 2.0% and mIDH1 confirm 22.4µM*.
`O=C(c1cnn2c1NC(=C1CC1)C=C2C(F)F)N1CCc2ccccc21` gave BRCA1 expr up -43.0%.
CCCCCn1c(=N)c(S(=O)(=O)c2ccccc2)cc2c(=O)n3ccccc3nc21 was read as BRCA1 expr up 7.2%, IDH1 R132H inh 20µM*, Resorufin autofl 1.9, IDH1 WT 5.0% and mIDH1 confirm 7.94µM*.
`O=C(Cc1ccccc1)N(Cc1cccnc1)c1nc2c(F)cc(F)cc2s1` gave IDH1 R132H inh 0.0%.
O=C(Cc1ccccn1)c1ccncc1 was read as gsp antagonist 1.3%, IL2 activator 0.4, gsp ag 8.0%, BRCA1 expr up -13.8% and IDH1 R132H inh 2.3%.
Screening O=C(COc1cccc(Cl)c1Cl)Nc1ccc2c(c1)CCC2 returned gsp antagonist 5.2%, IL2 activator -1.0, gsp ag 1.4%[15.4 µM], BRCA1 expr up -5.6% and IDH1 R132H inh -0.6%.
Screening O=C(O)CCCCCN1C(=O)/C(=C/c2cn(-c3ccccc3)nc2-c2cccs2)SC1=S returned gsp antagonist 35.5µM*, IL2 activator -0.4, gsp ag inconclusive, BRCA1 expr up -70.7%, IDH1 R132H inh inconclusive, Resorufin autofl -2.3, IDH1 WT 1.0% and mIDH1 confirm 35.5µM*.
COc1cc(C(=S)N2CCN(C(c3ccccc3)c3ccccc3)CC2)cc(OC)c1O was read as gsp antagonist -32.7%, IL2 activator 0.6, gsp ag -21.7%, BRCA1 expr up -29.2%, IDH1 R132H inh inconclusive, Resorufin autofl -7.1, IDH1 WT 5.9% and mIDH1 confirm 22.4µM*.
Screening COc1ccc2cc(CNc3ccc(C)cc3)c(=O)n(CC(=O)Nc3cccc(Cl)c3C)c2c1 returned BRCA1 expr up 45.0% and IDH1 R132H inh -11.5%.
